ALOX12 inhib – inhibitors of human 12-lipoxygenase (ALOX12). P18054. purified 12-hLO, xylenol orange hydroperoxide absorbance. Potency, µM (top dose mostly 57.1 µM), actives largely listed as inhibitors. 0.12% of 150,000 active. AID 1452; further: nearly all actives have a fitted effect of over 55% in size
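Hydroperoxide output read as Fe(III)-xylenol orange absorbance, 573-to-405 nm ratio, after 30 min reaction with 40 uM arachidonic acid. Enzyme: 150 nM purified human 12hLO, 15 min compound preincubation; 25 mM Hepes pH 7.0, room temperature.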
HPGD inh – inhibitors of human 15-hydroxyprostaglandin dehydrogenase (HPGD); AID 894; P15428; 4.3% of 150,000 active; purified HPGD, NADH fluorescence kinetic, PGE2 substrate; Potency, µM, hits mostly inhibitors; active means well fitted inhibition curve with a large enough effect, not every such curve was filed as active; inconclusive means small, poorly fitted or top-dose-only effect, or another doubt; inactive means no such curve, though single readings can be large or run the other way
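NADH formation kinetics: reaction with 30 uM PGE2 and 1 mM NAD+ (final), 20 nM enzyme, Tris-HCl pH 8 with Tween 20, after 15 min compound preincubation at room temperature. Fluorescence change, last versus first of five reads.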
IMPase inh – IMPase inhibition in cells | P97697 | CHO-M1 cells, IP1 accumulation, HTRF TR-FRET ratio | inhibition (IP1 accumulation), % at 46.1 µM | 120,000 tested, under 10 active; active means well fitted curve in the direction sought with a large enough effect in the signal ratio, not every such curve was filed as active; inconclusive means small, poorly fitted or top-dose-only effect, or a change in a side signal; inactive means no such curve, though single readings can be large or run the other way; the % refers to the signal ratio;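 further: cells stimulated with carbachol in lithium chloride buffer; higher means more IMPase inhibition seen as more IP1 and lower FRET ratio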
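The IP-One HTRF competitive assay in carbachol-stimulated CHO-M1 cells quantifies cellular IP1. Compounds spanned up to 46 uM final, and activity is expressed as AC50 from concentration-response fits of the ratio and donor data.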
IMPase Li inh – membrane-permeable IMPase blocker, potentiated with lithium; CHO-M1 cells, IP1 TR-FRET (IP-One), carbachol + lithium; 0.35% of 210,000 active; Potency, µM (titrated, usually from 59.4 µM), most hits filed as inhibitors;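 further: IP1 builds up when IMPase is blocked and the TR-FRET signal falls; nearly all actives have a fitted effect of over 50% in size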
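Lithium-sensitised IP1 accumulation assay; M1-expressing CHO cells treated 30 min at 37C with compound. Competitive antibody detection by time-resolved FRET followed a 10 min room-temperature lysis step.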
PNC inhibitor – blocks assembly of the perinucleolar compartment. 3.1% of 140,000 active. PC3M PTB-GFP, PNC prevalence imaging, 16 h; hits give low values. activity change (PNC), negative = inhibition, % at 10 µM. AID 2417;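 active means readout at or below -70, meaning at least 70% loss of cells showing the perinucleolar compartment, a nuclear body marking cancer cells; inconclusive means readout between -30 and a set limit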
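PC3M cells stably expressing PTB-GFP, 750–1000 cells/well, treated 16 h at 37 °C with compound (23 nl of library stock), in duplicate. After paraformaldehyde fixation and Hoechst stain, imaged at 20x; PNC prevalence scored by image analysis.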
15-hLO-2 inh – 15-hLO-2 (ALOX15B) enzyme inhibition; O15296; purified 15hLO-2, xylenol orange hydroperoxide absorbance; Potency, µM (top dose mostly 57.1 µM), most hits filed as inhibitors; 0.56% of 110,000 active; further: nearly all actives have a fitted effect of over 60% in size
Target sequence (O15296 whole entry, looked up): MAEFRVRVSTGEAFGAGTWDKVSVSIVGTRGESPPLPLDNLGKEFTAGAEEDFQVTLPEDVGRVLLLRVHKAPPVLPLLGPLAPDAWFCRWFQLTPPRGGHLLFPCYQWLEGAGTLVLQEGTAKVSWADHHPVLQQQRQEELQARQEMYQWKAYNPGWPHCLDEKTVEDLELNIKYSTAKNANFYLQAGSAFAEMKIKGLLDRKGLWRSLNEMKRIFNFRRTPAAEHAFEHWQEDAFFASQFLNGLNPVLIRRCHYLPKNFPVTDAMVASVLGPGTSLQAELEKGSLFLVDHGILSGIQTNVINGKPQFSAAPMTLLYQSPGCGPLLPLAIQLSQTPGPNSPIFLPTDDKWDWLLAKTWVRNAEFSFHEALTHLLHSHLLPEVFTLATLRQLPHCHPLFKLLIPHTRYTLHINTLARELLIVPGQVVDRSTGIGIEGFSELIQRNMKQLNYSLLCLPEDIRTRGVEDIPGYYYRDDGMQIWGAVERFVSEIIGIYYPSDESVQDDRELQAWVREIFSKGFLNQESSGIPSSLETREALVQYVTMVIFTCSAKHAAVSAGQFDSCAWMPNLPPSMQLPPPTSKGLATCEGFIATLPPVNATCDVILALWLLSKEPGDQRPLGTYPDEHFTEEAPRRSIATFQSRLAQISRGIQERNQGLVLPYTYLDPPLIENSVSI
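Screening format was qHTS against 50 nM purified 15hLO-2 in Hepes pH 7.5 with detergent. Activity follows hydroperoxide formation from 45 uM arachidonic acid, measured as 573:405 nm absorbance ratio of the ferric-xylenol orange complex.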
Numbers stand for hits; . = inactive; ? = inconclusive; / = no result given; [ ] = dose if it differs, or a comment. This is a sample that favours compounds with a hit; in the whole collection about 5.3% have one here. Unless noted, the call rests on the fitted dose curve; in most records, active means well fitted curve in the direction sought with a large enough effect; inconclusive means small, poorly fitted or top-dose-only effect, or another doubt; inactive means no such curve, though single readings can be large; an effect the other way counts as inactive or inconclusive.

SMILES | ALOX12 inhib | HPGD inh | IMPase inh | IMPase Li inh | PNC inhibitor | 15-hLO-2 inh
COc1cc(C(CC(=O)O)n2cnnn2)ccc1OC(C)C (configuration not stated) | / | / | / | . | / | /
Cc1cc(NC(=O)CSc2nccn2C)no1 | / | / | / | . | / | /
O=C(C1=C(O)C(=O)N(c2ncccn2)C1c1ccc(Cl)c(Cl)c1)c1ccco1 (configuration not stated) | ? | ? | . | ? | ? | ?
CCOC(=O)c1c(-c2ccccc2)oc2ccc(NS(=O)(=O)c3ccc(C)cc3C)cc12 | / | / | . | / | / | /
Cc1ccccc1CSCC(=O)NC(=O)NCc1ccco1 | . | . | . | . | -95.0 | .
COC(=O)c1cc(NC(=O)C2CCCN(S(=O)(=O)c3c(C)n[nH]c3C)C2)cc(C(=O)OC)c1 (configuration not stated) | / | / | / | . | / | /
CCCS(=O)(=O)N1CCN(Cc2ccccc2OCC)CC1 | . | . | . | . | -85.2 | .
CCN(CC)CCCNC(=O)CSc1nc(-c2ccc(F)cc2)cc(C(F)(F)F)n1 | / | / | / | . | / | /
COCC(C)NC(=O)CSc1nc(-c2ccccc2)c(-c2ccccc2)o1 (configuration not stated) | . | . | . | . | . | .
CCOc1ccc(-c2nc(CSc3nnc(N)s3)cs2)cc1 | . | . | . | . | . | .
Cc1cccc(NC(=O)C2C3C=CC(C4CC34)C2C(=O)O)c1 (configuration not stated) | . | . | . | . | -119 | /
CC(=O)c1c(C)nc(-c2ccc(Cl)cc2Cl)n1O | . | . | . | . | -100 | /
Cc1ccc(CNC(=O)[C@H](C)[C@@H]2C[C@@]2(C)[C@@H](NC(=O)OCc2ccccc2)c2ccccc2)o1 | . | . | / | . | / | .
Cc1ccc2cc3cc(C(=O)N4CCCCC4C)oc3nc2c1 (configuration not stated) | . | 16µM | . | . | . | .
N/C(Cc1cccc2ccccc12)=N\OC(=O)Cc1cccs1 | . | 28.2µM | / | . | . | /
Cc1ccc(C(=O)Oc2oc(-c3ccco3)nc2C=Nc2ccc(Cl)cc2)cc1 | . | 6.3µM | . | . | . | ?
Cc1cccc(Oc2nc(-c3cccc([N+](=O)[O-])c3)nc3ccccc23)c1C | . | . | . | . | . | .
O=c1cc(Cl)c(-c2ccccc2)n[nH]1 | . | 28µM | . | . | . | .
C=CCC1C=C(Cc2ccccc2)CC(CC=C)N1 (configuration not stated) | / | / | / | . | / | /
CC1(C)CC(=S)Nc2ccccc2S1 | ? | 15.8µM | . | . | -100.0 | /
CCc1ccccc1-n1c(SCC(=O)NC)nnc1-c1cccnc1 | . | / | . | / | -121.8 | .
COc1ccc(OC)c(S(=O)(=O)NC(N)=NCCc2ccccc2)c1 | / | / | / | . | / | /
CCOc1ccc(NC(=O)c2cc3c(=O)n(C)c4ccccc4c3n2C)cc1 | . | ? | . | 7.9µM | . | .
Cc1nonc1OC(C)CNc1ccc([N+](=O)[O-])cc1 (configuration not stated) | . | 28µM | . | . | ? | ?
CC1CCCCN1C(=O)Nc1cccc(Cl)c1 (configuration not stated) | . | 22µM | . | . | ? | .
SMILES | ALOX12 inhib | HPGD inh | IMPase inh | IMPase Li inh | PNC inhibitor | 15-hLO-2 inh
COc1ccc(-c2cc(C(F)(F)F)n3nc(C(=O)Nc4ccccc4SC)cc3n2)cc1OC | / | / | . | / | / | /
Cc1cc(C)c(S(=O)(=O)N(C)CC(N)=O)c(C)c1 | . | . | . | . | -85 | .[2.29 µM]
O=C(Cc1n[nH]c(=O)c2ccccc12)Nc1ccc(-c2nnc3n2CCCCC3)cc1 | . | 10µM | . | . | . | .
CSc1nc2ccc(NS(=O)(=O)c3c(Cl)cccc3Cl)cc2s1 | . | . | / | . | . | /
CC1CCCCC1NC(=O)c1cc2ccccc2o1 (configuration not stated) | . | . | / | . | . | /
Cc1cnc(C(=O)Nc2ccc(F)cc2)cn1 | . | . | . | . | . | /
O=C1O/C(=C/Br)CCC1c1cccc2ccccc12 (configuration not stated) | / | 20µM | / | . | / | /
COc1ccc(C(=O)N2c3ccc(C)cc3C(C)(c3ccccc3)CC2(C)C)cc1 (configuration not stated) | / | / | . | / | / | /
CN1C(=O)/C(=C2\SC(=S)N(C(CCC(=O)O)C(=O)O)C2=O)c2ccccc21 (configuration not stated) | . | 28.2µM | . | . | . | ?
COc1ccc(S(=O)(=O)c2c(C)c(NS(=O)(=O)c3ccccc3)cc(C)c2O)cc1 | / | / | / | . | / | /
